Source: PubChem
Compounds with a hit are over-represented: about 1% of the library has one in this group of screens.
F-actin modifier: cytoskeleton assembly modification; HUVEC TNFa F-actin phalloidin imaging, high content; 91,000 compounds, 0.18% hits; inhibition, % at 2 µM;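 active = inhibition above the batch mean plus 3 SD and confirmed as a hit by visual image inspection, cut at about 30% in these data, passing the limit was not always enough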
E-sel TNF inh: blocks E-selectin expression induced by TNF alpha; 120,000 compounds, 0.71% hits; inhibition, % at 2 µM; HUVEC TNFa-induced E-selectin immunofluorescence, high content; AID 1246;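 active = inhibition above the batch mean plus 3 SD, and confirmed as a hit on visual image review, cut at about 43% in these data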;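 note: 0% = TNF-stimulated DMSO wells and 100% = unstimulated control wells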
HUVEC tox TNFa: toxic to HUVEC cells under TNF alpha stimulation. HUVEC TNFalpha-stimulated, Hoechst cell count, imaging. cell count reduction, % at 2 µM. 93,000 compounds, 0.17% hits. AID 848;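 active = cell count reduction exceeding the screen mean by over 5 SD, scaled to untreated wells per plate, cut at about 78% in these data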;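 note: cells counted after 24 h of TNF alpha exposure following the 1 h pretreatment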
VCAM1 TNFa inh: reduces TNF alpha induced VCAM1 expression in HUVEC | HUVEC TNFa-induced VCAM-1 immunofluorescence, high-content imaging | inhibition, % at 2 µM | 95,000 compounds, 0.48% hits | AID 802;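 active = inhibition above the batch mean plus 3 SD, with images confirmed as a hit by eye, cut at about 37% in these data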;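 note: 0% = TNF-stimulated DMSO wells and 100% = unstimulated control wells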
The depositor's hits bear a star; · = not tested or not shown.

SMILES | F-actin modifier | E-sel TNF inh | HUVEC tox TNFa | VCAM1 TNFa inh
CCSc1nnc(NC(=O)COc2ccc3ccccc3c2)s1 | -8 | -5 | -19 | 0
C=CCn1c(COc2cccc(C)c2C)nnc1SCC(=O)N1CCN(c2ccccc2)CC1 | · | 68* | · | ·
O=S(=O)(Nc1ccc2c3c(cccc13)CC2)c1ccc(F)cc1 | -20 | -43 | 10 | -3
Cc1cc(Br)ccc1S(=O)(=O)n1ccnc1C | · | -67 | · | ·
O=C(CN1CCSCC1)N1CCc2[nH]c3ccc(Br)cc3c2C1 | -18 | 5 | 4 | 61*
CCOC(CCn1c(SCC(=O)Nc2cc(C)on2)nc2ccccc2c1=O)OCC | · | 11 | · | ·
CCOC(=O)c1cnn(-c2nc(-c3ccc(C)cc3)cs2)c1C(F)(F)F | -68 | · | 77 | 96*
COC(=O)c1ccc(N(C(=O)c2ccco2)C(C(=O)NC2CCCC2)c2ccco2)cc1 (stereo unspecified) | -6 | -35 | · | -8
CCCS(=O)(=O)c1nnnn1-c1cccc(OC)c1 | · | 98* | · | ·
NC(=O)C(c1ccc(Cl)cc1)c1ccc(Sc2ccc(Cl)cc2)nn1 (stereo unspecified) | -4 | 4 | -6 | -21
CCOC(=O)c1c(C)c(C(=O)NC(C)COC)c(C)n1C (stereo unspecified) | · | -24 | · | ·
COc1ccc(C(CC(=O)NCc2ccccc2)Sc2n[nH]c(-c3ccccc3)n2)cc1 (stereo unspecified) | · | 92* | · | ·
Cc1ccc(O)c(NC(=O)CCC2CCCCC2)c1 | -16 | 25 | 26 | 79*
COc1ccccc1C(=O)NC(CCSC)C(=O)OCC(=O)NC(=O)NCc1ccco1 (stereo unspecified) | · | 97* | · | ·
Cc1ccc(O)c(NC(=S)NC(=O)c2ccc(-c3ccc(Cl)cc3)o2)c1 | 9 | 55* | -10 | 5
O=C(O)C1CC=CCC1C(=O)Nc1ccc2c(c1)OCCO2 (stereo unspecified) | 14 | 8 | 14 | 10
COc1cc(/C=C/C(=O)N2CCN(CC(O)COc3ccccc3)CC2)cc(OC)c1OC (stereo unspecified) | 33 | 66* | -23 | 2
Cc1cc(C)cc(NC(=S)NC2CC3CCCC(C2)N3C2CC2)c1 (stereo unspecified) | · | 100* | · | ·
O=C(Nc1ccccc1)N1CCn2c1nc1ccccc12 | -2 | -13 | 10 | 16
Cc1c(NC(=O)c2ccccc2N)cccc1C(=O)O | -4 | -3 | -21 | 21
Nn1c(SCC(=O)Nc2ccc3c(c2)OCCO3)nnc1C(F)(F)F | 34* | · | -9 | 1
CCOC(=O)C(C)Oc1cccc2c(=O)n(CC(=O)Nc3ccc4c(c3)OCCO4)ccc12 (stereo unspecified) | -5 | · | -3 | 3
COc1nc(N)c(S(=O)(=O)c2ccc(C)cc2)cc1C#N | -44 | 17 | -2 | -2
Cc1cccc(NC(=S)Nc2ccccn2)c1C | · | 62* | · | ·
Nc1ccc2nc(-c3ccc(N)c(Cl)c3)[nH]c2c1 | 46* | -19 | -10 | -32
SMILES | F-actin modifier | E-sel TNF inh | HUVEC tox TNFa | VCAM1 TNFa inh
Cc1ccc(CSc2nc3ccccc3cc2C=O)cc1 | -31 | -16 | 56 | 95*
Cc1ccccc1-n1ccnc1SCC(=O)O | -8 | 65* | -3 | -18
O=C1c2ccccc2NC(c2ccc(Cl)cc2Cl)N1O (stereo unspecified) | 29 | -4 | -28 | 4
Cc1ccc(N2CC(C(=O)Nc3ccc(N(C)C)cc3)CC2=O)cc1C (stereo unspecified) | -4 | 5 | 0 | -22
CC(C)c1c(O)cc(-c2ccncc2)n(-c2ccc(Cl)cc2)c1=O | · | 68* | · | ·
S=c1[nH]nc(-c2ccc3c(c2)OCO3)n1-c1ccccc1 | · | -5 | · | ·
CCC(=O)OC1c2ccccc2C(=O)N1Cc1ccccc1 (stereo unspecified) | -16 | · | -2 | 4
CCCCNC(=O)C1CCCN(S(=O)(=O)c2ccc(-n3cnnn3)cc2)C1 (stereo unspecified) | -22 | 4 | -11 | -6
OCCNCC(O)Cn1ccc2ccccc21 (stereo unspecified) | · | -20 | · | 100*
Cc1cc(C)n(-c2nc3ccccc3nc2N2CCC(C)CC2)n1 | -9 | -8 | -4 | 12
Cc1nc([N+](=O)[O-])c(Br)n1CC(=O)c1ccc(Br)cc1 | -13 | 24 | -18 | 40*
CN(C(=O)CO/N=C/c1ccc(Cl)cc1)c1ccccc1 | · | 2 | · | ·
OCCCCCNc1ncnc2ccccc12 | 7 | -8 | -14 | 2
Cc1cc(NC(=O)CSc2nnc(Cc3ccccc3)n2C)no1 | 19 | 44* | -20 | 17
Brc1ccc(C2=Nn3c(nnc3-c3cccnc3)SC2)s1 | 0 | 5 | -30 | 2
COC(=O)CSc1nc(N)nc(C)c1Br | -29 | 63* | -4 | 10
CCc1ccccc1NC1c2ccccc2C(=O)N1Cc1ccco1 (stereo unspecified) | · | -17 | · | ·
C=CCn1c(SCC(=O)Nc2ccccc2OC)nnc1-c1ccccn1 | 24 | 3 | 8 | -15
Cc1cccc(OCCCC(=O)O)c1 | -15 | 65* | 10 | 9
Cc1ccc(-c2nc(N3CCOCC3)sc2C(=O)N2CCCCC2)cc1 | · | 11 | · | ·
